The values that follow come from PubChem BioAssay (EPA / NIEHS).

Test [1] is described as follows: CLD_ACTIN_6hr: CellzDirect (CLD) Gene Expression Assay for Baseline Control (Actin) at 6 hours (AID 2283676).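 Further: active means increased actin mRNA relative to DMSO vehicle.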 The method, boiled down: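 Baseline actin transcript level measured by qNPA (S1 nuclease protection, chemiluminescence) in human hepatocyte cultures 6 h after chemical exposure; 0.2% DMSO vehicle as reference, cytotoxicity noted from morphology.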
Read-out in test [2]: Cytochrome P450 2B6 (Homo sapiens) (UniProt P20813)
Put plainly: CLD_CYP2B6_6hr: CellzDirect (CLD) Gene Expression Assay for xenobiotic metabolism (CYP2B6) at 6 hours (AID 2283677).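 Further: actives raise CYP2B6 transcript above DMSO baseline so AC50 marks an inducer.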 The method, boiled down: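 CYP2B6 transcript levels, read by chemiluminescent qNPA, were fitted for increase versus DMSO baseline; cultured human liver hepatocytes from two donor preparations were harvested 6 h after exposure to test chemicals at multiple concentrations.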

A short description of test [3]: CCTE_Padilla_ZF_144hpf_TERATOSCORE: (Legacy) CCTE's 144 Hour Post-fertilization zebrafish Assay Teratoscore, Padilla Lab (AID 2283679; active means hit-call score of the fitted dose curve at least 0.9, where 1 is the maximum; inactive means score below 0.9;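 on AC50: zebrafish embryos with chorions exposed by immersion from 6-8 hpf to 5 dpf with daily renewal; teratogenicity score from eye scoring of death hatching and malformations at 144 hpf; higher score means more developmental defects relative to DMSO baseline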). Put shortly: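 Larvae scored by eye at 144 hpf for death, hatching and malformations after a day in clean Hanks'. Before that, daily-renewed exposure at 80 uM (0.4% DMSO, 26C) from roughly 6-8 hpf through 5 dpf, 4 embryos per chemical.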

Read-out in test [4]: Cytochrome P450 2B6 (Homo sapiens) (UniProt P20813)
Put plainly: CLD_CYP2B6_24hr: CellzDirect (CLD) Gene Expression Assay for xenobiotic metabolism (CYP2B6) at 24 hours (AID 2283686). Put shortly:
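qNPA chemiluminescent measurement of mRNA at 24 hours in human primary hepatocyte cultures from two donor preparations, with daily fresh dosing and 0.2% DMSO vehicle as baseline. Morphology-based cytotoxicity flagged yes/no.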

Read-out in test [5]: Cytochrome P450 2C19 (Homo sapiens) (UniProt P33261)
The experiment in a line: CLD_CYP2C19_24hr: CellzDirect (CLD) Gene Expression Assay for xenobiotic metabolism (CYP2C19) at 24 hours (AID 2283687).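 Further: activity means mRNA induction above DMSO vehicle baseline.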 Put shortly: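 CYP2C19 mRNA was quantified by qNPA chemiluminescence after 24 h of daily dosing of cultured human primary hepatocytes from two donors; vehicle was 0.2% DMSO, and increases over DMSO baseline were fitted.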

Read-out in test [6]: Cytochrome P450 2C9 (Homo sapiens) (UniProt P11712)
Put plainly: CLD_CYP2C9_24hr: CellzDirect (CLD) Gene Expression Assay for xenobiotic metabolism (CYP2C9) at 24 hours (AID 2283688). Put shortly:
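Induction of CYP2C9 mRNA was quantified by quantitative nuclease protection assay (chemiluminescence), gain of signal versus 0.2% DMSO vehicle, 24 h after dosing. Human primary hepatocytes (two donors) received fresh chemical daily at multiple concentrations; morphology-based cytotoxicity flagged yes/no.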

Read-out in test [7]: Cytochrome P450 3A4 (Homo sapiens) (UniProt P08684)
Put plainly: CLD_CYP3A4_24hr: CellzDirect (CLD) Gene Expression Assay for xenobiotic metabolism (CYP3A4) at 24 hours (AID 2283689). Put shortly:
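CYP3A4 mRNA induction read by quantitative nuclease protection (chemiluminescence) 24 hr after dosing. Cultured human hepatocytes (two donor preparations) treated daily, vehicle 0.2% DMSO; phase-contrast morphology annotates cytotoxicity.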

Read-out in test [8]: sulfotransferase (SULT2A), SULT2A1 (gene 6822)
The experiment in a line: CLD_SULT2A_24hr: CellzDirect (CLD) Gene Expression Assay for sulfotransferase (SULT2A) at 24 hours (AID 2283694). Put shortly:
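mRNA is measured by qNPA: probe hybridisation, S1 nuclease digestion, chemiluminescence, in lysates from human primary hepatocytes harvested 24 h after daily dosing. Vehicle was 0.2% DMSO. Phase-contrast microscopy flagged cytotoxicity (yes/no).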

Read-out in test [9]: glucuronosyltransferase (UGT1A1), UGT1A1 (gene 54658)
The experiment in a line: CLD_UGT1A1_24hr: CellzDirect (CLD) Gene Expression Assay for glucuronosyltransferase (UGT1A1) at 24 hours (AID 2283696). Put shortly: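 UGT1A1 transcript induction was measured by quantitative nuclease protection assay (chemiluminescence) in human hepatocyte cultures 24 h after daily fresh dosing, with 0.2% DMSO as vehicle and baseline.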

Read-out in test [10]: Cytochrome P450 3A4 (Homo sapiens) (UniProt P08684)
Put plainly: CLD_CYP3A4_6hr: CellzDirect (CLD) Gene Expression Assay for xenobiotic metabolism (CYP3A4) at 6 hours (AID 2283680). Put shortly:
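CYP3A4 mRNA induction, 6 h after dosing of cultured primary human hepatocytes from two donors, read by quantitative nuclease protection (qNPA, chemiluminescence). Vehicle 0.2% DMSO as baseline; morphology-based cytotoxicity annotated yes/no.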

Read-out in test [11]: ABC Transporter (ABCB11), ABCB11 (gene 8647)
Put plainly: CLD_ABCB11_48hr: CellzDirect (CLD) Gene Expression Assay for ABC Transporter (ABCB11) at 48 hours (AID 2283697). The method, boiled down: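 Induction of ABCB11 mRNA relative to 0.2% DMSO, measured at 48 h by qNPA chemiluminescence. Cultured human hepatocytes (two donors) received fresh dosing solutions at several concentrations on two consecutive days.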

Read-out in test [12]: xenobiotic metabolism (CYP1A2), CYP1A2 (gene 1544)
The experiment in a line: CLD_CYP1A2_24hr: CellzDirect (CLD) Gene Expression Assay for xenobiotic metabolism (CYP1A2) at 24 hours (AID 2283683). Put shortly: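 CYP1A2 mRNA induction measured by quantitative nuclease protection (chemiluminescent) in human primary hepatocytes 24 h after multi-concentration chemical dosing with daily fresh solutions. DMSO (0.2%) baseline; positive-direction fitting; morphology-based cytotoxicity noted.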

Read-out in test [13]: Broad substrate specificity ATP-binding cassette transporter ABCG2 (Homo sapiens) (UniProt Q9UNQ0)
The experiment in a line: CLD_ABCG2_24hr: CellzDirect (CLD) Gene Expression Assay for ABC Transporter (ABCG2) at 24 hours (AID 2283685). The method, boiled down: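 ABCG2 mRNA induction, read as gain of chemiluminescent signal over 0.2% DMSO, was measured by quantitative nuclease protection at 24 h. Cultured human liver hepatocytes were given fresh dosing solutions of test chemicals at several concentrations each day.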

Read-out in test [14]: Cytochrome P450 2C19 (Homo sapiens) (UniProt P33261)
The experiment in a line: CLD_CYP2C19_6hr: CellzDirect (CLD) Gene Expression Assay for xenobiotic metabolism (CYP2C19) at 6 hours (AID 2283678). Put shortly: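 CYP2C19 transcript induction was quantified by quantitative nuclease protection assay with chemiluminescent read-out, 6 h after dosing. Cells were primary human hepatocytes from two donor preparations, given fresh dosing solutions daily in 0.2% DMSO vehicle. Activity was relative to DMSO.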

Read-out in test [15]: Cytochrome P450 3A4 (Homo sapiens) (UniProt P08684)
Put plainly: CLD_CYP3A4_48hr: CellzDirect (CLD) Gene Expression Assay for xenobiotic metabolism (CYP3A4) at 48 hours (AID 2283698). The method, boiled down: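 CYP3A4 induction read by qNPA chemiluminescence after 48 h, with fresh dosing solutions on consecutive days, in cultured human hepatocytes (two donors). Vehicle 0.2% DMSO as baseline; microscopy-based cytotoxicity annotated yes/no alongside data.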

Read-out in test [16]: ABC Transporter (ABCB1), ABCB1 (gene 5243)
The experiment in a line: CLD_ABCB1_24hr: CellzDirect (CLD) Gene Expression Assay for ABC Transporter (ABCB1) at 24 hours (AID 2283684). The method, boiled down:
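ABCB1 mRNA induction versus 0.2% DMSO vehicle was read by qNPA chemiluminescence at 24 h. Cultured human hepatocytes from two donor preparations received daily fresh dosing, and phase-contrast cytotoxicity calls were annotated alongside the data.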

Read-out in test [17]: ABC Transporter (ABCB1), ABCB1 (gene 5243)
Put plainly: CLD_ABCB1_48hr: CellzDirect (CLD) Gene Expression Assay for ABC Transporter (ABCB1) at 48 hours (AID 2283695). Put shortly:
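ABCB1 mRNA was measured by quantitative nuclease protection assay (chemiluminescence) 48 h after dosing. Human hepatocyte cultures from two separate donors received fresh dosing solutions daily for two days, with 0.2% DMSO as vehicle. Positive-direction fit against DMSO.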

Records with an inconclusive call do not appear. The source made the active and inactive calls. How the source made its calls, unless noted: active means hit-call score of the fitted dose curve at least 0.9, where 1 is the maximum; inconclusive means response in the unintended direction; inactive means score below 0.9.

Cytochrome P450 3A4 (Homo sapiens), sequence (P08684 whole entry, looked up): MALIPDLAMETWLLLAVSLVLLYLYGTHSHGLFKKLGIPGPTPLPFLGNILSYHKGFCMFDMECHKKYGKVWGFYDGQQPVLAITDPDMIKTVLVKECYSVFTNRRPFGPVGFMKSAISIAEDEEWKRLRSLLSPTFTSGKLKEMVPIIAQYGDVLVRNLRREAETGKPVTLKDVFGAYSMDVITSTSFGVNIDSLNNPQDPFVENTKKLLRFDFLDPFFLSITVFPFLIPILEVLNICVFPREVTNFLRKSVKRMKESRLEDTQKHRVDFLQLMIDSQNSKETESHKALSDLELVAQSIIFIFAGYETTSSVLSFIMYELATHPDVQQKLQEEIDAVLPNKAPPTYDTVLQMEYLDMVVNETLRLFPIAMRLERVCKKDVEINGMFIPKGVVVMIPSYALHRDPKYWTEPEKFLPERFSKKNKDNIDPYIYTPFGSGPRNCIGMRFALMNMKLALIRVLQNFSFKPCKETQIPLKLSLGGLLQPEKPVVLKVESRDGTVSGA
Broad substrate specificity ATP-binding cassette transporter ABCG2 (Homo sapiens), sequence (Q9UNQ0 whole entry, looked up): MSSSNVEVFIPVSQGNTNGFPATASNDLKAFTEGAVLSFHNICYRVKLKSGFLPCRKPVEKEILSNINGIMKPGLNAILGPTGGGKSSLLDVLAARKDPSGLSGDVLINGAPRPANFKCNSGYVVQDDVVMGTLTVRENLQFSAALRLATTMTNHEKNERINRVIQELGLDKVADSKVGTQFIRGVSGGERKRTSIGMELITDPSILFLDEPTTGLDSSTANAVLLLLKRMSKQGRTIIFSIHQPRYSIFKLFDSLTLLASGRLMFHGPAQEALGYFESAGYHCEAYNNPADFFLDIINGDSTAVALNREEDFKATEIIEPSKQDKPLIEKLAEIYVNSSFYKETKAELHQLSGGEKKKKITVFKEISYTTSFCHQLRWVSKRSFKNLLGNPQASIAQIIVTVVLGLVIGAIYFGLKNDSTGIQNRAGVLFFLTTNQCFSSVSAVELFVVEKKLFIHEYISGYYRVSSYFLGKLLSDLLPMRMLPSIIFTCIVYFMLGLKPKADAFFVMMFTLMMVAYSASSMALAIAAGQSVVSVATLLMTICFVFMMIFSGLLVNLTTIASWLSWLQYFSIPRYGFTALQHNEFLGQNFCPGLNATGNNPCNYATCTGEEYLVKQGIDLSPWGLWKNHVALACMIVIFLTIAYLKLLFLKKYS
Cytochrome P450 2C19 (Homo sapiens), sequence (P33261 whole entry, looked up): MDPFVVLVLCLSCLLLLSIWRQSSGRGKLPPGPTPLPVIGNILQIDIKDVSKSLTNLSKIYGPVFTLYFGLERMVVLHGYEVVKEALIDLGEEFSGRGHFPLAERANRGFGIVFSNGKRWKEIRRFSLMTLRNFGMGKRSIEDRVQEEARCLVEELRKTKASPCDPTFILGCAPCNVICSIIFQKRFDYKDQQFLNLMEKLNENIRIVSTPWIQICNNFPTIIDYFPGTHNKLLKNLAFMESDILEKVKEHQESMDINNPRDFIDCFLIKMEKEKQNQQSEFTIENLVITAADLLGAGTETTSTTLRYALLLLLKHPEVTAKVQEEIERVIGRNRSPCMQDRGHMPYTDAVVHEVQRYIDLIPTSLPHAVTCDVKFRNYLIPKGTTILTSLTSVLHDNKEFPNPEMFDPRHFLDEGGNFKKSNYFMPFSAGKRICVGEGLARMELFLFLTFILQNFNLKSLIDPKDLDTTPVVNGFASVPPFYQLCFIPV

`CCCCOCN(C(=O)CCl)c1c(CC)cccc1CC`: the call in test [1], in test [5], in test [6], in test [7], in [8] and in [9] was inactive. In addition, the values for the AC50 in test [2], in [3] and in test [4] were 2.29 µM (active), 5.42 µM (active) and 1.11 µM (active), respectively.
For the molecule `Clc1nc(Cl)nc(Nc2ccccc2Cl)n1`, the call in test [1], in test [2], in [10], in [7] and in [11] was inactive. Besides, the AC50 (usually the concentration at which the activity in the assay is half-maximal) in [3] was 52 µM (active).
For `CNC(=O)Oc1cccc2ccccc12`, the molecule was called inactive in [1], in [13] and in [9]. Further, the AC50 in test [2] is 6.15 µM (active); in [3], 60.8 µM (active); in test [12], 2.83 µM (active); in test [4], 7.28 µM (active).
In the case of `COP(=S)(OC)Oc1ccc([N+](=O)[O-])c(C)c1`, the result in test [1], in test [14] and in test [9] was inactive. For the same molecule, the concentration at half-maximal activity (AC50) in [2] is 1.46 µM (active); in test [3], 50 µM (active); in test [7], 16.6 µM (active); in [15], 0.0472 µM (active).
`CC1(C)CON(Cc2ccccc2Cl)C1=O`: the result in [1], in test [14], in [3], in test [12], in test [13] and in test [5] was inactive. For the same molecule, the outcome in test [8] and in [9] was inactive. In addition, the AC50 is 3.31 µM (active) in test [2], 20 µM (active) in test [4] and 20 µM (active) in test [7].
For the molecule `CC1(C)C(C(=O)OC(C#N)c2cccc(Oc3ccccc3)c2)C1(C)C` (centres undefined), the result in test [1], in [13], in test [6] and in test [8] was inactive. Further, the AC50 in test [2] was 4.01 µM (active); in test [3], 1.44 µM (active); in [12], 20 µM (active); in test [7], 13 µM (active); in test [9] it was 5.68 µM (active).
On to `COc1cc(OC)nc(NC(=O)NS(=O)(=O)c2ncccc2OCC(F)(F)F)n1`, for which the result in [1], in [2], in test [14], in [3], in test [16] and in test [5] was inactive. Moreover, the molecule was classed as inactive in [6], in [7], in test [8] and in test [11].
As to `CS(=O)(=O)c1cc(C(F)(F)F)ccc1C(=O)c1cnoc1C1CC1`, the outcome in [1], in test [2], in test [14], in test [3], in [5] and in test [8] was inactive. Also, the result in test [9] was inactive. In addition, the AC50 in test [7] is 9.79 µM (active); in test [15], 29.1 µM (active).
As to `CC(C)Nc1nc(Cl)nc(NC(C)C)n1`, the molecule was called inactive in test [1], in [3], in test [6] and in test [8]. Moreover, the figures for the AC50 in [2], in [7] and in test [9] were 2.47 µM (active), 6.2 µM (active) and 4.11 µM (active), respectively.
Regarding `C=C(C)CN(CC)c1c([N+](=O)[O-])cc(C(F)(F)F)cc1[N+](=O)[O-]`, the molecule was classed as inactive in test [1], in [2], in test [14], in test [3], in test [12] and in [16]. The molecule was called inactive in test [13], in [4], in [5], in test [6], in test [8] and in test [17]. In addition, the outcome in test [11] was inactive. In addition, the AC50 in test [7] was 5.33 µM (active).
